# According to PubChem BioAssay (NCATS):
# Records with an inconclusive call do not appear. Activity calls are given as the source filed them. The call rests on the fitted dose curve; in most records, active means well fitted inhibition curve with a large enough effect; inconclusive means small, poorly fitted or top-dose-only effect; inactive means flat fitted curve, though single readings scatter.
# Experiment: BET inhibitor-based combinations targeting novel dependencies in MECOM-rearranged (r) AML: AML-191 cell line (AID 2202236; further: nearly all actives have a fitted effect of over 35% in size;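 on viability (% of control): plate controls were vehicle wells for no effect and wells without cells for full effect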)
# Conditions: AML-191 viability, CellTiter-Glo luminescence, 48 h; series mostly up to 46 µM; viability (% of control): at the top concentration
# Excerpt: Ecotropic viral insertion site 1 (EVI1) is located on chromosome 3q26.2 as part of the MECOM (MDS and EVI1 complex) locus. Under normal hematopoiesis, EVI1 is a regulator of hematopoietic stem cell maintenance and self-renewal and EVI1 levels decrease as the cells differentiate. In approximately 5-10% of de novo acute myeloid leukemia (AML) EVI1 is aberrantly expressed, including Chromosomal inv(3)(q21;q26.2) or t(3;3)(q21;q26.2) alterations (MECOM-r) that account for about 50% of AML with EVI1 overexpression 31. AMLs with high levels of EVI1 have a poor prognosis and an overall survival time averaging between 10-14 months. EVI1 overexpression confers resistance in leukemia cells, highlighting the need to develop new targeted therapies for EVI1 overexpressing AMLs.
# Here, we performed an unbiased chemical drug screening by evaluating the single agent activity of a collection of 2,480 oncology-focused, approved and investigational drugs (NCATS Mechanism Interrogation Plates, MIPE v5.0) against a panel of seven AML cell lines. These included four MECOM-r cell-lines (AML-191, AML-194, UCSD-AML1 and HNT-34) and three non-MECOM-r AMLs (MV4-11, OCI-AML3 and SET-2). Exploiting the mechanistic redundancy built in the library, we identified target-level sensitivities in MECOM-r AML cells and relative activity as compared to other AML subtypes.
# A collection of 2480 mechanistically annotated dugs (MIPE v5.0) was used to screen four 3q26.2 rearranged AML cell lines and three non-3q26.2 rearranged AML cell lines. This library purposely exploits redundancy by including multiple inhibitors of key onco-targets, while simultaneously encompassing mechanistic diversity, targeting more than 800 distinct mechanisms of action. Briefly, cells were seeded in 5 uL of growth media using a Multidrop Combi dispenser into 1536 well white polystyrene tissue culture treated plates (Corning) at a density of 500cells/well. For each cell-line, for each of the 2480 drugs in MIPE v5.0 library, an 11-point dose curve was generated via a 1536 pin-tool. Plates were incubated for 48 hr at standard incubator conditions, covered by a stainless steel gasketed lid to prevent evaporation. Cell viability was determined by luminescence based, Cell Titer Glo assay (Promega). In detail, 3 uL of Cell Titer Glo were added to each well and plates were incubated at room temperature for 15 min with a stainless-steel lid in place. Luminescence readings were taken using a Viewlux (PerkinElmer) with a 2 s exposure time per plate. Compound dose-response curves were normalized to DMSO and empty well controls on each plate. Quantitative drug activity data from dose-response curves was determined utilizing area Under the Curve (AUC) and Z-transformed AUC (Z-AUC, a mean-centering transformation applied to each individual cell-line screened).
# Potency means the concentration at half of the fitted maximal effect.
Compound,viability (% of control),Potency
CN(C)NC(=O)CCC(=O)O,83.8% (inactive),
CC(C)(O)/C=C\C(=O)[C@](C)(O)[C@H]1[C@H](O)C[C@]2(C)[C@@H]3CC=C4[C@@H](C=C(O)C(=O)C4(C)C)[C@]3(C)C(=O)C[C@@]12C,,0.0934 µM (active)
CC1(C)CC[C@]2(NC(=O)C(C)(F)F)CC[C@]3(C)[C@H](C(=O)C=C4[C@@]5(C)C=C(C#N)C(=O)C(C)(C)[C@@H]5CC[C@]43C)[C@@H]2C1,,1.86 µM (active)
CCN1C[C@]2(OC(=O)c3ccccc3NC(C)=O)CC[C@H](OC)[C@@]34[C@H]5CC6[C@@H](OC)C[C@](O)(C(C[C@@H]23)[C@@H]14)[C@@]5(O)[C@@H]6OC,108% (inactive),
C/C1=C/C[C@@H](/C(C)=C/c2csc(C)n2)OC(=O)C[C@H](O)C(C)(C)C(=O)[C@H](C)[C@@H](O)[C@@H](C)CCC1,,0.0833 µM (active)
COc1ccc(C(=O)c2c(C)n(CCN3CCOCC3)c3ccccc23)cc1,,2.63 µM (active)
CCOC(=O)Nc1ccc(NCc2ccc(F)cc2)cc1N,95.3% (inactive),
COC(=O)[C@]12CCC(C)(C)C[C@H]1[C@H]1C(=O)C=C3[C@@]4(C)C=C(C#N)C(=O)C(C)(C)[C@@H]4CC[C@@]3(C)[C@]1(C)CC2,,1.86 µM (active)
C[C@@]12OC(=O)[C@]1([C@@H](O)[C@@H]1C=CCCC1)NC(=O)[C@@H]2CCCl,,0.0263 µM (active)
CC(C)CC(N(C)C)C1(c2ccc(Cl)cc2)CCC1 (stereo not given),102% (inactive),
C[C@@H]1O[C@@H](O[C@H]2C[C@@H](O)[C@]3(CO)[C@H]4[C@H](O)C[C@]5(C)[C@@H](C6=CC(=O)OC6)CC[C@]5(O)[C@@H]4CC[C@]3(O)C2)[C@H](O)[C@H](O)[C@H]1O,,0.0833 µM (active)
CCOC(=O)c1c(C(C#N)=CN)c2ccc(Cl)c(Cl)c2n1C,88.4% (inactive),
O=c1[nH]c2ccccc2n1CCCN1CCC(n2c(=O)[nH]c3cc(Cl)ccc32)CC1,99.8% (inactive),
O=S(=O)(F)Cc1ccccc1,106% (inactive),
CCCC[N+]1(C)[C@H]2CC(OC(=O)[C@H](CO)c3ccccc3)C[C@H]1[C@H]1O[C@H]12 (stereo not given in full),107% (inactive),
Cc1ccccc1-n1c(Cn2cnc3c(N)ncnc32)nc2cccc(C)c2c1=O,89.1% (inactive),
CC1(C)C(=O)N(c2ccc(C#N)c(C(F)(F)F)c2)C(=S)N1Cc1ccc(-c2cn[nH]n2)cc1,,18.6 µM (active)
Cn1c(COP(=O)(NCCBr)NCCBr)cnc1[N+](=O)[O-],112% (inactive),
COC(=O)[C@@H](N)CCCN=C(N)N[N+](=O)[O-],108% (inactive),
COc1ccc(C(=O)c2c(C)n(CCN3CCOCC3)c3cc(I)ccc23)cc1,,6.61 µM (active)

Compound,viability (% of control),Potency
C[C@@H]1CC[C@H]2[C@@H](C)C(=O)O[C@@H]3O[C@@]4(C)CC[C@@H]1[C@]32OO4,,5.25 µM (active)
Clc1ccccc1C(c1ccccc1)(c1ccccc1)n1cccn1,107% (inactive),
CCC1(c2ccc(N)cc2)CCC(=O)NC1=O (stereo not given),87.6% (inactive),
CN(C)CCN(C)CCc1ccc(Cl)c(Cl)c1,87.1% (inactive),
O=c1[nH]c2ccc(Cl)cc2c(N[C@@H]2CN3CCC2CC3)c1-c1nc2ccccc2[nH]1,,0.417 µM (active)
COC[C@@H](NC(C)=O)C(=O)NCc1ccccc1,115% (inactive),
O=C1C=CC[C@@H]2[C@H]3CCCN4CCC[C@@H](CN12)[C@@H]34,87.1% (inactive),
N=c1c2c(-c3ccccc3)c(-c3ccccc3)n(Cc3ccccc3)c2ncn1C1CCC(O)CC1 (stereo not given),,2.63 µM (active)
COc1cc2cc(c1Cl)N(C)C(=O)C[C@H](OC(=O)C(C)C)[C@]1(C)O[C@@H]1[C@H](C)[C@@H]1C[C@@](O)(NC(=O)O1)[C@H](OC)/C=C/C=C(\C)C2,8.31% (inactive),
C=C(C)[C@H]1Cc2c(ccc3c2O[C@@H]2COc4cc(OC)c(OC)cc4[C@@H]2C3=O)O1,,0.934 µM (active)
CCCCCC[C@H]1C(=O)O[C@H](C)[C@H](NC(=O)c2cccc(NC=O)c2O)C(=O)O[C@@H](C)[C@@H]1OC(=O)CC(C)C,,0.263 µM (active)
CCNC(=O)CC1N=C(c2ccc(Cl)cc2)c2cc(OC)ccc2-n2c(C)nnc21 (stereo not given),,13.2 µM (active)
CN1C(=O)[C@@H](NC(=O)[C@H](CCC(F)(F)F)[C@H](CCC(F)(F)F)C(N)=O)N=C(c2ccccc2)c2ccccc21,111% (inactive),
CCc1c(C(=O)C(N)=O)c2c(OCC(=O)O)cccc2n1Cc1ccccc1,102% (inactive),
COc1ccc(N(C(=O)Oc2c(C)cccc2C)c2ccnc(Nc3ccc(N4CCN(C)CC4)cc3)n2)c(OC)c1,,2.63 µM (active)
COC1(CS(=O)c2ccccc2)CCN(CCc2c[nH]c3ccc(F)cc23)CC1 (stereo not given),103% (inactive),
C/C(=C\c1csc(C)n1)[C@@H]1C[C@@H]2O[C@@H]2CCC[C@H](C)[C@H](O)[C@@H](C)C(=O)C(C)(C)[C@@H](O)CC(=O)O1,,0.0235 µM (active)
C[C@]12CC[C@H](O)CC1=CC[C@@H]1[C@@H]2CC[C@]2(C)C(=O)CC[C@@H]12,98.5% (inactive),
C/C=C(/C)C(=O)O[C@H]1C(C)=C2[C@H]([C@@H]1OC(=O)CCCCCCC)[C@@](C)(OC(C)=O)C[C@H](OC(=O)CCC)[C@@]1(O)[C@H]2OC(=O)[C@@]1(C)O,,0.417 µM (active)
COC12C(COC(N)=O)C3=C(C(=O)C(C)=C(N)C3=O)N1CC1C2N1C (stereo not given),117% (inactive),
